What is called inhibition is the relative decrease from the control value, in per cent.

Molecules are shown by their SMILES. The campaign covered roughly 190,000 compounds. About 120 (0.063%) were called active. What follows is part of a selection rich in actives, with near analogues and random picks from the rest. A number with no mark means an inactive call. Cut-off read from the data, not from the text of the source: active = inhibition above about 40%; inconclusive = no clear call, values can overlap the other calls; inactive = below that.

Apoptosis regulator Bcl-2 (Homo sapiens), sequence (P10415 whole entry, looked up): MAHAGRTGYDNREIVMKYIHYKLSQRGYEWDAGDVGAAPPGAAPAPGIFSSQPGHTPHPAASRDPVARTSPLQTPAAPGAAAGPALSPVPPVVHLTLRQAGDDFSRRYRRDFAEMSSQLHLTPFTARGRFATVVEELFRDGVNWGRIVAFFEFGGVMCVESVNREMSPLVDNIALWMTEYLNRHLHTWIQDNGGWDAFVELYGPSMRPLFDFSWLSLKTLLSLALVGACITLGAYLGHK

This assay has as its target Apoptosis regulator Bcl-2 (Homo sapiens) (UniProt P10415). Kind of assay: Bcl-2 and Bim peptide interaction disruptors – biochemical, multiplexed, human Bcl-2 family, primary screen (AID 950).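 Note: 0% = no compound wells with probe peptide and 100% = reference peptide inhibitor.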 The settings on record: Bead-based flow cytometry, Bim peptide-Bcl-2 binding; at 10 µM; active compounds read high.
As for `COc1ccc(C[C@H]2CN3C(=NC[C@H]3C)N2CCNC(=O)CCC2CCCCC2)cc1`, the inhibition was 0%.
Regarding `Cc1ccc(NC(=O)Nc2cccc(C(F)(F)F)c2)nc1`, the inhibition was 0%.
The result for `Cn1ncc(N2CCN(S(=O)(=O)c3ccc(Br)cc3)CC2)c(Cl)c1=O` reads -9%; that for `COc1ccc(N2CCN(C(=O)C3CCN(S(=O)(=O)c4ccc(C)cc4)CC3)CC2)cc1`, 2%.
The same measure for `COC(=O)c1c(NC(=O)CN2CCN(S(=O)(=O)c3ccccc3[N+](=O)[O-])CC2)sc2c1CCC(C)C2` (configuration not stated): 2%; for `CCOc1ccc(-c2ccc(SCC(=O)N3CCOCC3)nn2)cc1`: -3%.
On to `C=CCOc1ccc(/C=N/NC(=O)C(C)Sc2ccccn2)cc1OCC` (configuration not stated), for which the inhibition is -6%.
In the case of `CCN(CC)c1ccc2c(Nc3ccccc3)c(C=O)c(=O)oc2c1`, the inhibition is -4%.
The same measure for `COc1cc(OC)c(C(=O)OC(C)C(=O)Nc2cc(C(F)(F)F)ccc2Cl)cc1OC` (configuration not stated): -3%.
The result for `CN(NC(=O)C1CC(=O)N(c2ccccc2)C1)C1=NS(=O)(=O)c2ccccc21` (configuration not stated) reads -2%; that for `Cc1cc(Cl)c(S(=O)(=O)Nc2ccc3c(c2)OCCO3)cc1OCC(N)=O`, -1%.
The result for `O=C(CCC(=O)N1CCCC1)Nc1ccc([N+](=O)[O-])cc1` reads -2%; that for `CSCc1cc(N(C)C)nc(SCc2ccc(Cl)cc2Cl)n1`, 76% (active).
On to `CC(=O)c1cc(C#N)c(N2CC(C)OC(C)C2)nc1C` (configuration not stated), for which the inhibition is -4%.
As to `O=C(NCC1CCCO1)/C(=C/c1ccc(Cl)cc1)NC(=O)c1ccccc1` (configuration not stated), the inhibition is -5%.
The result for `Cc1ccc(NC(=O)CCC(=O)N/N=C/c2ccco2)c(C)c1` reads -6%.
The same measure for `C=C1C2C[C@H](O)C(C)(C)[C@@]2(O)[C@H](O)C[C@]23C[C@@](C)(O)[C@H](CC[C@H]12)[C@H]3O` (some centres not stated): 0%; for `Cc1ccc(/C=N/NC(=O)CNC(=O)COc2ccccc2)o1`: -10%.
The same measure for `O=c1cnnc(Nc2ccccc2)[nH]1`: -1%.
As to `COc1ccc(C(CCN(Cc2ccc(OC)c(OC)c2)C(=O)CCl)c2ccccc2)cc1` (configuration not stated), the inhibition is -6%.
The result for `c1ccc(Cc2cc[n+](Cc3ccccc3)cc2)cc1` reads 0%; that for `Cc1cc(C)cc(N(CC(=O)NCCSCc2ccco2)S(C)(=O)=O)c1`, -7%; that for `COc1cc([N+](=O)[O-])ccc1NC(=S)N1CCN(c2ccccn2)CC1`, 0%.
For the molecule `O=C(CC1CCCCC1)NCc1ccco1`, the inhibition is -4%.
The same measure for `CCOc1ccccc1/C=N/NC(=O)CNC(=O)COc1ccccc1`: 79% (active); for `Cc1cccc(-c2nc3ccccc3c(=O)n2NC(=O)Cc2ccc(Cl)cc2)c1`: -11%; for `Cc1cc(Cl)c(S(=O)(=O)NCCC(=O)O)cc1OCC(N)=O`: -7%.
The same measure for `O=C(NNS(=O)(=O)c1ccc(F)cc1)c1cnccn1`: 0%.
The result for `CCCCCNC(=O)c1cccnc1SCC(=O)Nc1ccccc1OC` reads -2%; that for `CN(c1ccccc1)c1nc(N)c([N+](=O)[O-])c(NCc2ccco2)n1`, -2%; that for `CCC(=O)Nc1ccc(C(=O)N2CCN(C(=O)c3ccco3)CC2)cc1`, 3%.
In the case of `COCCC(=O)Nc1ccc2c(c1)CN(C(=O)CCOC)CC2`, the inhibition was -4%.
The result for `CCN(CC(=O)NCc1cccs1)C(=O)c1ccccc1F` reads 1%.
The same measure for `CCOc1ccc2c(=O)c(-c3ccc4c(c3)OCCCO4)c(C)oc2c1`: -3%.
The result for `O=C(Cc1ccc([N+](=O)[O-])cc1)N/N=C/c1ccco1` reads -4%; that for `CCO[C@@H]1OC(C(=O)NCc2nc3ccccc3[nH]2)=C[C@H](C2CCCCC2)[C@H]1CCCO`, -2%; that for `CCOC(=O)C(C)n1nc(-c2ccccc2)c2ccccc2c1=O` (configuration not stated), -1%.
`CC(=O)c1ccc(NC(=O)C(C)N(C)CC(=O)Nc2ccccc2Cl)cc1` (configuration not stated): the inhibition was 1%.
The result for `O=C(CN1CCN(c2ncccn2)CC1)Nc1ccccc1C(F)(F)F` reads -2%.
The same measure for `O=C(c1ccc(N2CCOCC2)c([N+](=O)[O-])c1)N1CCN(S(=O)(=O)c2cccs2)CC1`: 0%; for `COC(=O)Cc1ccc(OCC(=O)Nc2ccc(OC(F)(F)F)cc2)cc1`: -5%; for `COCCn1c(C)cc(C(=O)COC(=O)/C=C/c2cccc(OC)c2)c1C`: -5%.
The result for `Clc1ccc(CSc2nnc(/C=C/c3ccccc3)o2)c(Cl)c1` reads -8%; that for `Cc1ccc(Cl)cc1NC(=S)N(CCN(C)C)Cc1cccs1`, -4%; that for `Cc1cccc(/C(N)=N/OC(=O)c2ccccc2Cl)c1`, -7%.
For `O=[N+]([O-])/C(N=Nc1ccccc1)=N\Nc1ccccc1`, the inhibition was -1%.
As for `CS(=O)(=O)N(Cc1ccccc1Cl)c1ccc(C(=O)NCc2cccnc2)cc1`, the inhibition is -4%.
The same measure for `COc1cccc(NC(=O)NCc2ccc(F)cc2)c1`: 0%; for `CC(C)(CNC(=O)c1ccc(Cl)c(S(=O)(=O)N2CCc3ccccc3C2)c1)N1CCOCC1`: 0%; for `Cc1sc2c(c1C)c(=O)n(-c1ccccc1)c(=O)n2CC(=O)NCC1CCCO1` (configuration not stated): 1%.
The result for `CCCCN(C(=O)COc1ccc(NC(C)=O)cc1)C1CCS(=O)(=O)C1` (configuration not stated) reads -3%; that for `CN1C(=O)/C(=C\c2cc(Br)cs2)c2ccccc21`, -2%.
The result for `O=C(CN1CCN(c2ccc(O)cc2)CC1)Nc1cc(S(=O)(=O)N2CCOCC2)ccc1Cl` reads 0%.
With `NS(=O)(=O)c1ccc(NC(=O)COC(=O)C2(c3ccc(F)cc3)CCCC2)cc1`, the inhibition was -9%.
The same measure for `CCN(CC)CCOC(=O)c1ccc(NC(=O)CNC(=O)c2ccccc2)cc1`: -4%; for `COc1ccccc1-n1ccnc1SCC(=O)NC(C)(C)C`: -11%; for `CCOC(=O)CNC(=O)/C=C/c1c(Cl)cccc1Cl`: 4%.
The same measure for `CCCCC(=O)NCc1ccc(F)cc1`: 0%; for `CC(CC(=O)C1C(C)C=CCC1(C)C)NNC(N)=O` (configuration not stated): -3%.
The result for `CCOC(=O)N1CCN(Cc2nc(Cc3cccc(C(F)(F)F)c3)no2)CC1` reads -6%; that for `CCOc1ccc(NC(=O)COc2ccc(C(=O)NC3CCCc4ccccc43)cc2OC)cc1` (configuration not stated), -6%; that for `S=C(NCc1ccco1)Nc1ccc2c(c1)OCCO2`, -1%.
For `Cc1ccc(NC(=O)N2CCSc3ccccc32)cc1`, the inhibition was -1%.
The same measure for `CN(C)c1ccc(/C=N\S(=O)(=O)c2ccccc2)cc1`: 2%; for `COc1ccc(N2CCN(C(=S)Nc3ccc(S(N)(=O)=O)cc3)CC2)cc1`: -3%.
Regarding `COC(=O)c1c(NC(=O)CCCC(=O)O)sc2c1CCCCC2`, the inhibition was -3%.
In the case of `CC1(C)OC(=O)C(=CSc2ccc(C(C)(C)C)cc2)C(=O)O1`, the inhibition was -3%.
Consider `O=C(O)Cc1ccc(NCc2ccccc2Cl)cc1`, for which the inhibition was -3%.
The same measure for `Cc1nnc(N/N=C/C2CC=CCC2)[nH]c1=O` (configuration not stated): 2%; for `O=C(O)CS/C(=C\c1ccc(F)cc1)c1nc2ccccc2s1`: 7%; for `Cc1ccc(NC(=S)NC(=O)/C=C/c2ccc(Cl)cc2)cc1`: -10%.
On to `CCc1nnc(NC(=O)CSc2nnnn2-c2cccc(C(C)=O)c2)s1`, for which the inhibition was -2%.
Regarding `Fc1cccc(Cc2noc(CN3CCN(c4cnccn4)CC3)n2)c1`, the inhibition is 0%.
The same measure for `COc1ccc(Cl)cc1NC(=O)COC(=O)C(CC(C)C)N1C(=O)C2CC=CCC2C1=O` (configuration not stated): -9%; for `Cn1c(=N)n(CC(O)c2cccs2)c2ccccc21` (configuration not stated): -1%; for `CC(=O)N1CC(C)c2scc(C)[n+]2-c2ccccc21` (configuration not stated): 2%.
The same measure for `CN(C)CCOCCOc1ccc(Cl)c2ccccc12`: -7%; for `CCCNS(=O)(=O)c1ccc(CCC(=O)N2CCCC2)cc1`: -5%; for `Cn1cc(CCC(=O)N2CCCC(C(=O)c3ccc(C(C)(C)C)cc3)C2)cn1` (configuration not stated): -5%.
The result for `O=C(COc1ccc(Cl)cc1)NCc1nnc(SCC(=O)NCC2CCCO2)o1` (configuration not stated) reads -2%; that for `O=C(Nc1ccccc1C(=O)N1CCCCCC1)c1ccccc1Cl`, -4%.
For the molecule `CC(C)c1ccc(C2C(C#N)=C(N)Oc3c2oc(CO)cc3=O)cc1` (configuration not stated), the inhibition was -2%.
The same measure for `Cc1cccc(-n2c(SCC(N)=O)nc3c(c2=O)C2(CCCCC2)Cc2ccccc2-3)c1`: 1%; for `COc1ccc(C(=O)C[n+]2ccc(N)c(C)c2C)cc1`: -1%; for `CC1CN(S(=O)(=O)c2ccc(C(=O)Nc3sccc3C(N)=O)cc2)CC(C)O1` (configuration not stated): 1%.
The result for `Cn1cc(Cl)c(C(=O)NNC(=S)Nc2cccc(Cl)c2)n1` reads 0%.
For the molecule `CC(O)c1nc2ccccc2n1Cc1ccc([N+](=O)[O-])cc1` (configuration not stated), the inhibition was -5%.
Regarding `CCOc1ccc(NC(=S)N2CCCCCC2)cc1`, the inhibition is -6%.
The same measure for `O=S(=O)(c1ccccc1)c1nc(-c2ccccc2F)oc1NCc1cccnc1`: 2%; for `COC(=O)c1ccc(-n2cnc3ccccc32)nc1`: -4%.
The result for `Cc1nc2sc3c(c2c(=O)n1NC(=O)CCl)CCCC3` reads -3%.
The same measure for `COc1cc(COCC(O)CN2CCN(Cc3ccc4c(c3)OCO4)CC2)cc(OC)c1OC` (configuration not stated): -1%.
Consider `COc1ccc(NC(=S)Nc2ccc(S(N)(=O)=O)cc2)c(C)c1`, for which the inhibition was -4%.
The same measure for `N#CCC(=O)N/N=C/c1ccc(SCC(=O)Nc2ccccc2)o1`: -1%; for `Cc1cccc(NC(=S)NCc2ccc3[nH]c4c(c3c2)CCCC4)c1`: 2%; for `CC1CCN(C(=S)c2cccc(O)c2)CC1`: -5%.
In the case of `COc1ccc(C(=O)C2CCCN(Cc3cccn3-c3ccccn3)C2)c(C)c1` (configuration not stated), the inhibition was 0%.
